According to the supplement of paper PMC11417369:
In all, about 25,000 sequences were measured (“ln(normalized median fluorescence intensity)”: median about 6.7, highest 2% from about 10 on). What follows is part of a selection rich in the highest values, with near analogues and random picks from the rest.

System: PfHDP1 homeodomain (GST-tagged)
Assay: gcPBM binding intensity (ln(normalized median fluorescence intensity)); higher = stronger DNA binding
Summary of the method: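 An Agilent 4 × 180k array carrying primer-extended double-stranded 36-bp intergenic genomic probes and negative controls received GST-tagged P. falciparum DNA-binding domains expressed in E. coli, about 25 μg on average, for 1 h. The binding buffer contained 1× PBS, 1% milk, 0.2 mg/ml BSA, 0.5% salmon testes DNA and 0.03% Triton X-100. Binding intensity is the top Masliner-normalised natural-log median intensity across replicate spots of either probe orientation, read after Alexa488 anti-GST antibody staining and a 488 nm scan.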

Row | Sequence | gcPBM binding intensity (ln)
1 | ATCAAACAAAAAATAAAAAAATGCGACATGTGTACA [TGCATGCA_negctrl_site164] | 7.34
2 | TATGAAAATATATATTGTACAGAATCTATAAAAAAT [XGTACX_site8030] | 6.39
3 | TAAGAAATAAATAGTACACACATAGACACCCACCGA [CACACA_site1516] | 7.1
4 | TTTGAAAAGTTGAAATGTACACATTTACACATATTT [XGTACX_site1641] | 6.24
5 | GATTTATACAAATATGTACACACTAATTATATATTA [CACACA_site8045] | 6.9
6 | ATATTATGTGATTGTGCACACTGGAGATTTTTTTTA [CACACA_site1453] | 11.2
7 | TCCAATTCTTTATTTTGTACACATTATGTGCATATG [XGTACX_site6290] | 10.9
8 | TATAAGGCAATAATAGTGCACTAAGATATATAATGA | 10.7
9 | TTGCAACTCTTCAATCGTACACATTATTTATTATAT [XGTACX_site1377] | 6.89
10 | ATAATATTTTCTTCTTATTGAATGCTTTAAATTTAC [CACACA_negctrl_site1273] | 6.46
11 | ATTTAACAACTTCAAACACACAATATAGATTTATAT [CACACA_site7067] | 6.6
12 | AAAAAAAAAAAAAGCACACACACATATGTGTATATA [CACACA_site8225] | 6.86
13 | TTTTCATTTTTCTTTACACACATATATTTATTTATA [CACACA_site7119] | 7.15
14 | AATCCACTTTTTTATGTTATACAATATAAATTAAAT [XGTACX_negctrl_site446] | 6.71
15 | TGCATATTACTTTTTCACATAAAAATGATCCGATTA [GTGCAC_negctrl_site526] | 6.49
16 | TAATTATTCTATTAAGTGCATATATTTTTAAAAAGA | 9.39
17 | TATGTATATATTTGTGCACACCAAAGTTTGATTTTA [CACACA_site1861] | 11.4
18 | TTTGTAGTTTGCACATGTACACATTTCAAAATAAAG [XGTACX_site7568] | 10.7
19 | ATATATATATATAATGCACACATTATGAATTATGTA [CACACA_site3384] | 10.8
20 | CCATTAAGACACATTGCACACGTGCACCCATAGAAA [CACACA_site4388] | 10.2
21 | TCTTTCCTTATTAAAACACACAAATACATTATTTAA [CACACA_site2147] | 6.7
22 | TCCCTTAATTTTGTGTGTACATATAATATATTTTTA [XGTACX_site2789] | 6.76
23 | ATTCATTTACCAATGGTGCAATATATTTTTATAATG | 10.3
24 | ATAACCTAATAATACACACACATGAATATATATAAT [CACACA_site4689] | 7.17

Row | Sequence | gcPBM binding intensity (ln)
25 | ACAATGAGGATATATACACACATACATTAAAAAAAT [CACACA_site6955] | 6.71
26 | TCATACATTTTCCTTGCACACATTTATAATTAATGT [CACACA_site614] | 8.95
27 | AAAAAATTAATAAAAACACACAAAAAAAATAAACAA [CACACA_site1907] | 6.94
28 | CATACCCATAAACACACACACATATATACCTATATA [CACACA_site4745] | 6.87
29 | TATATATTTATTAAATGTACATAACAAAAATGGTAT [XGTACX_site3577] | 7.05
30 | TTTTTATCAAATAAATGTACACATATTAAATGAAAT [XGTACX_site555] | 6.6
31 | ACATAAAATAAATATACACACATATGTATATATCAT [CACACA_site7424] | 6.52
32 | CCACGAGAATATATAGTGCATAATAATTTTTTTTTG | 8.82
33 | TTAATAATAAAAAGGAGTACACTAATATACTATAAA [XGTACX_site2346] | 6.35
34 | TTATATTAAAAAAGATGTACGTTTAGGAAAAATATA [XGTACX_site7456] | 6.53
35 | TTTGTTATTTTTTATTGTACTTTTTTTCTTTCATAA [XGTACX_site4302] | 7.03
36 | TTACATATTTTCATTTGTACATATTCATTTTTTTTC [XGTACX_site6988] | 6.47
37 | AATAATTTTTTAAACACACACACATATATATATATA [CACACA_site95] | 9.08
38 | TCCTATATCACAAATGTGCACAGAAAAAAAAAATAT | 11
39 | AATGTCATGATACATACACACACATACACATACACA [CACACA_site8665] | 6.98
40 | AAGTTTTCTTAAAGATGTACTTTTTAAAAATAAAAT [XGTACX_site3063] | 6.15
41 | ATATAATATATATATTGTACATATATTTATAAGCAT [XGTACX_site3726] | 6.5
42 | TTTATGCACGCGTGCACACACATATGAAAAAAGGTA [CACACA_site3315] | 11
43 | CATATTTATAAATATAAACACACAACATTATATGCA [CACACA_site9065] | 6.82
44 | AATATAATAATATTTTGTACATATCCTATGTATGAG [XGTACX_site8601] | 6.5
45 | AATATAATATAATGCACACATAAAAAAAAAAAAAAA [CACACA_site304] | 10.9
46 | TTTTTTTTTATTATCATGCACACATTTTTTTTTTTT [CACACA_site2254] | 9.1
47 | AAAAAAAATTATATATGTACTTATTAATCCTTTTAT [XGTACX_site1387] | 6.11
48 | AAATTATGAACATATTGTACATATATATATATATAT [XGTACX_site8269] | 9.41

Row | Sequence | gcPBM binding intensity (ln)
49 | GTACGTTACATAAATGTGCACATATTATATGCGAAG | 10.7
50 | TATATATATATATATATTTTAAATGATATAAATGGT [TGCATGCA_negctrl_site152] | 9.23
51 | TATATATATATATATGCATGTACATATATTTGTTAT [TGCATGCA_site379] | 9.2
52 | AAAATTATAAATCTTGCACACAAAAAAAATAATAAA [CACACA_site8771] | 8.27
53 | AGGTATATATTACAAGTGCACTGTAAAATTAAAATT | 10.5
54 | ATCATATTTTTATGTGTGCACTTTTTTTTTTTTTTT [GTGCAC_site9555] | 8.73
55 | TTTGAATACTGAATGGTGCAAATTGTTCTCCCCATG | 10.5
56 | TACATAAAATATATCACACATATAATATATATATAT [CACACA_site5834] | 8.54
57 | AAATCAAACTTTGGTGTGCACAAATATATACATATA [GTGCAC_site9986] | 11
58 | ATATATATTAAAAATAGTACATATAATAAAAATCAT [XGTACX_site4265] | 6.57
59 | CAAGCCCTTCTGCTTACACACAGTAATTATTGTGCA [CACACA_site7399] | 6.34
60 | TATTATAATTTTATATGTACACATATATAAATATAT [XGTACX_site4054] | 6.29
61 | ATATAATTTATGTGCACACACTCCTATTTTTAGCTT [CACACA_site50] | 11.3
62 | GTACTCTTCTCCAGACTGCACTATACGACTCGTACA [GTGCAC_site9770] | 7.35
63 | CACAAAATAAATTAAACACACAACATCATATATGTA [CACACA_site846] | 6.57
64 | ATATATGCATATTATACACACATATGTATATACATT [CACACA_site965] | 7.81
65 | TATGTATGTATTAATGCGCACACAAAAAATAACAAT [CACACA_site8551] | 7.73
66 | AAAAAAAAATCAAAATGTACTTATTTTTATAATAAT [XGTACX_site4712] | 6.31
67 | ACACATACACATTAGGTGCACATAATTCAATATTAC [GTGCAC_site9862] | 10.6
68 | TAATATTTTAATTGTGTGCACATTAATATTATAAAA | 10.3
69 | ATAATATCTTTATGTGTGCACATATATATATATATA | 10.5
70 | CATTATGTCATAAATGCACACATATATATATACATA [CACACA_site8454] | 9.98
71 | GTATATAATTTATGTGCACACACTCCTATTTTTAGC [CACACA_site49] | 11.1
72 | CTCTTCTATATATAAGCATGCATTCATAATAATTTA [TGCATGCA_site679] | 7.04

Row | Sequence | gcPBM binding intensity (ln)
73 | ATTTATGTTATATATACACACACAAAAGAAAAAAAA [CACACA_site8977] | 6.89
74 | ATTTTCTTTCTATGCACACGCACGTATTTGCACCCA [CACACA_site3350] | 10.9
75 | AAAATTTAATATAATGCACACATAAAAAAAAAATCA [CACACA_site7882] | 10.7
76 | TTTTATTTTTAAAATTGTACATTATTATTGTTATTT [XGTACX_site1439] | 6.3
77 | ATATATATATATAGTGCACACATATAAAATATATAT [CACACA_site8884] | 10.3
78 | TAAAATATATAAAACTGTACATTTTAAAGGCACAAC [XGTACX_site8342] | 7.1
79 | TATGTATATATATTAACACACAAAAAAAAAAAAAAA [CACACA_site1812] | 6.2
80 | TGTAATATATGTATTGCACACCTATAACCATTATTT [CACACA_site8422] | 9.86
81 | TATATATATATATATGCACACATTTATACAATTTTA [CACACA_site2986] | 10.2
82 | TATACATATTTTATAGCACACAAATAATAATATGTA [CACACA_site8129] | 6.63
83 | ATATATTATGGGTGTGCACACAATATTTATATGTTC [CACACA_site2270] | 10.9
84 | ATTTATATGAAAATATGTACTTATATAAATTTATTT [XGTACX_site53] | 6.23
85 | AGGTGCAAAAATAAAACATGCAAAAATAAAAATGAA [TGCATGCA_site502] | 10.7
86 | TTTTTTAATATATTATTATAAATATTTTTTATGTGT [GTGCAC_negctrl_site712] | 6.46
87 | AGTGCATAATATTTATGTACGTATCACATATATTTT [XGTACX_site5166] | 10.7
88 | TTTTTTTTGTTCATTGTGCACATTGCTTGCATGGAA [GTGCAC_site9693] | 10.8
89 | AGTAATAGTTTGTGCACACTCAAGTATATCATATAT [CACACA_site4034] | 11.2
90 | TTCTTTTTCCAATTTGCACACCACAAAATTATATAT [CACACA_site2909] | 10.6
91 | TTATTTTCTTTCTATGCACACGCACGTATTTGCCCA [CACACA_site9104] | 9.79
92 | AATGAGAAGGACTGCACACTAAAATGGAAGGAGAAA [CACACA_site1575] | 6.97
93 | TTGCATTAATTTATGTGTACATATAAATTTTTATTT [XGTACX_site3060] | 6.94
94 | TACATAAACATTTATACACACATTATAAATACATAT [CACACA_site4386] | 6.74
95 | ATTTTAAATTTATCTGTGCACAGTATTATATAAGCA [GTGCAC_site9806] | 10.8
96 | AAAAGTTGTATTTGCACACATAAAAAAAAGATATTA [CACACA_site3840] | 10.3
